This is an account of results in PubChem BioAssay (NCATS).

Inconclusive results are not listed. The source made the active and inactive calls. Unless noted, the call rests on the fitted dose curve.

Chain of Androgen receptor (Homo sapiens) (P10275 whole entry, looked up): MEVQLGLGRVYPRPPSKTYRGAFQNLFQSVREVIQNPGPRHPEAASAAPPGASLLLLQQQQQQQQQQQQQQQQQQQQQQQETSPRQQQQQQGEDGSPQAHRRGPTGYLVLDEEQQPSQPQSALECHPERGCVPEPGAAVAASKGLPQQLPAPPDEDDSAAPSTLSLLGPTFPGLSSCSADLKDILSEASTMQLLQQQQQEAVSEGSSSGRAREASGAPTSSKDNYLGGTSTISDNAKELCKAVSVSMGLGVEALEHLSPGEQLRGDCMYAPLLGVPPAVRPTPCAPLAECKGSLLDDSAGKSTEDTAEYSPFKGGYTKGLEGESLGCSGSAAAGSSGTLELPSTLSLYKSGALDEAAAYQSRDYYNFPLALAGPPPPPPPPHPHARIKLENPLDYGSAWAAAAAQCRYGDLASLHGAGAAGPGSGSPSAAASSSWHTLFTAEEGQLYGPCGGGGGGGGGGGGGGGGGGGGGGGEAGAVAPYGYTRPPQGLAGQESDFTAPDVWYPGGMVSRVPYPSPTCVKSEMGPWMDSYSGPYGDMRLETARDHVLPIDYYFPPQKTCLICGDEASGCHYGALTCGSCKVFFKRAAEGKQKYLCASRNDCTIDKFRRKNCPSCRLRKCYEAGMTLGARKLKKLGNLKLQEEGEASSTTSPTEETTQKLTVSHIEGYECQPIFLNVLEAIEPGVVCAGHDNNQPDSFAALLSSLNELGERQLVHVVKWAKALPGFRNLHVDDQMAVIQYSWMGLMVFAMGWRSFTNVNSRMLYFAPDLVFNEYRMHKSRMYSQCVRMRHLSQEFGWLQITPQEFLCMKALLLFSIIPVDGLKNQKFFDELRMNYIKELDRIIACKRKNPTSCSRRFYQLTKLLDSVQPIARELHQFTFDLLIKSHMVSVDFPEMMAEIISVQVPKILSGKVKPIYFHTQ
Chain of Peroxisome proliferator-activated receptor gamma (Homo sapiens) (P37231 whole entry, looked up): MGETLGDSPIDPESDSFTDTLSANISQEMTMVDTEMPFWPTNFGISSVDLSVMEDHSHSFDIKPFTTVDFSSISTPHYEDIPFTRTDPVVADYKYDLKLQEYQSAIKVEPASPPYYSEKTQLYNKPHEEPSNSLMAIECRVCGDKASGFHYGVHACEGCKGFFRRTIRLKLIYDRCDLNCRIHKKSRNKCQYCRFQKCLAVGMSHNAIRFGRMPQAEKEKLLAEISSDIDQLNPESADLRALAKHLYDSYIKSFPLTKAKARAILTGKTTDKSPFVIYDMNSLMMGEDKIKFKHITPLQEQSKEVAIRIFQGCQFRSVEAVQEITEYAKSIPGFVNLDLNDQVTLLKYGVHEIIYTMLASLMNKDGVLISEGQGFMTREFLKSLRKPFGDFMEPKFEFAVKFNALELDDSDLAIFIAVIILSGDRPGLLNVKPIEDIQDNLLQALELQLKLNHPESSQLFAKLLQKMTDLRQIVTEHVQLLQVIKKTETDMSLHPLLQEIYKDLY
Chain of Glucocorticoid receptor (Homo sapiens) (P04150 whole entry, looked up): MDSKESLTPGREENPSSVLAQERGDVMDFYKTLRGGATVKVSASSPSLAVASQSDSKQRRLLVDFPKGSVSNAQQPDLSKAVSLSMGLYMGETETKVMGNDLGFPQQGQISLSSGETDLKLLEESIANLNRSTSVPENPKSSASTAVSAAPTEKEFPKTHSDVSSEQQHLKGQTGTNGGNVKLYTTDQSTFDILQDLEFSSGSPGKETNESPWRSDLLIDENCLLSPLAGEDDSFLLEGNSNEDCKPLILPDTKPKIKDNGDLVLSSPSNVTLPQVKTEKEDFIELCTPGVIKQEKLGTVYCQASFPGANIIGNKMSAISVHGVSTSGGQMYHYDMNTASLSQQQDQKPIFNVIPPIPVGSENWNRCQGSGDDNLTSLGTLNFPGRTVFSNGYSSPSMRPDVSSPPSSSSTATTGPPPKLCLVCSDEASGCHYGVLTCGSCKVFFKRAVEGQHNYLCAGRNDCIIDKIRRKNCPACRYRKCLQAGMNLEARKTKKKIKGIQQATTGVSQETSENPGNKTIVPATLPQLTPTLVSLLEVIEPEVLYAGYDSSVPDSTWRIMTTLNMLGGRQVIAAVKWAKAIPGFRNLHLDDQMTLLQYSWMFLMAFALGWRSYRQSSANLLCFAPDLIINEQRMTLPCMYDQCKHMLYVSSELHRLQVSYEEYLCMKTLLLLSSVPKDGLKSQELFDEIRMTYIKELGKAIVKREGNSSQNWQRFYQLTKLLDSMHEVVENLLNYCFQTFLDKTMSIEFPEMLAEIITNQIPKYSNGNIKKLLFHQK
Chain of Bile acid receptor (Homo sapiens) (Q96RI1 whole entry, looked up): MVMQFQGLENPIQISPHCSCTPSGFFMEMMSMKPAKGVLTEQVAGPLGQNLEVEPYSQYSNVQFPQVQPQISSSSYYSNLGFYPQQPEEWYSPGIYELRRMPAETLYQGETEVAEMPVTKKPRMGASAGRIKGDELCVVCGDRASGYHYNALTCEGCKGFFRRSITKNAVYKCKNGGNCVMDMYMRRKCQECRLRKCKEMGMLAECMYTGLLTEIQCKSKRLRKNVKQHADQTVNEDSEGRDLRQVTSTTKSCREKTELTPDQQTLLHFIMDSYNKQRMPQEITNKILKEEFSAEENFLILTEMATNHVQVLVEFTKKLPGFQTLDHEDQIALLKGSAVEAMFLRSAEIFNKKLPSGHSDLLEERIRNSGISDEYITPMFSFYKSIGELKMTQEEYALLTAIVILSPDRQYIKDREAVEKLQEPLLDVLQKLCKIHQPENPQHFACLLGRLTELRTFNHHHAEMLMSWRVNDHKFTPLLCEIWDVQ
Chain of Vitamin D3 receptor (Homo sapiens) (P11473 whole entry, looked up): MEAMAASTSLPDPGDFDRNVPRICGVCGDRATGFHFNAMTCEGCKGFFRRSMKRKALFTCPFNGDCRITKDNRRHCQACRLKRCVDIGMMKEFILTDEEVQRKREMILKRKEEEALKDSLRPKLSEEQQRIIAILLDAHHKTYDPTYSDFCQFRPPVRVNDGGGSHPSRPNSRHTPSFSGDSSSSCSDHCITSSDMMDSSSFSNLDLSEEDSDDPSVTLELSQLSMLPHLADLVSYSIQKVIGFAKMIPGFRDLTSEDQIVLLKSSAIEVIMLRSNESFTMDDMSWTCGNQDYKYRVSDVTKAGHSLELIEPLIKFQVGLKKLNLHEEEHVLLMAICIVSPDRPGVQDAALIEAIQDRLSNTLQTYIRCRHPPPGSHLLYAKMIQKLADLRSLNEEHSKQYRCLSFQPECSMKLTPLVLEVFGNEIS

The first test has as its target Androgen receptor (Homo sapiens) (UniProt P10275). Kind of test: qHTS assay for small molecule agonists of androgen receptor signaling (AID 588515; active means well fitted curve in the direction sought with a large enough effect in the signal ratio, with a control signal flat; the % refers to the signal ratio; further: on the % scale 0 is the no-effect control and ±100 the full control effect). The conditions noted are these: AR-UAS-bla HEK293, beta-lactamase ratio, agonist 16 h; active compounds read high. In short, it runs like this:
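Stimulation of an AR-responsive β-lactamase reporter in GripTite HEK293 cells was measured after 16 h compound exposure at 37 °C, via CCF4 fluorescence after 2 h RT. EC50 from Hill fits, normalized to R1881 at 30 nM.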
(In qHTS, concentration-response curves come from the screen itself.)
`NC(=O)c1ccccc1`: the activation is -3.5% (inactive).
On the same count and under the same terms, under `CC[C@@H]1Cc2cc(O)ccc2C2=C1c1ccc(O)cc1C[C@H]2CC` stands -13.9% (inactive).

The target is the same in the next test. Nature of the test: qHTS assay for small molecule antagonists of androgen receptor signaling (AID 588516; active means well fitted curve in the direction sought with a large enough effect in the signal ratio, with a control signal flat, not every such curve was filed as active; the % refers to the signal ratio; further: on the % scale 0 is the no-effect control and ±100 the full control effect). The conditions noted are these: AR-UAS-bla HEK293, beta-lactamase ratio, antagonist mode, 16 h; series mostly up to 76.8 µM; activity change, negative = inhibition: at the top concentration. In short, it runs like this:
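Cells were plated and incubated 5 h, compounds added in titration, then R1881 (10 nM final) as agonist. After 16 h at 37 C, CCF4 substrate was loaded for 2 h at room temperature and fluorescence measured.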
In the case of `CCCCCCCCCCCCCCSCC(=O)O`, the “activity change, negative = inhibition” value is 10.7% (inactive).
In the case of `CCCc1c(OCCCOc2ccc(OCC(=O)O)cc2)ccc(C(C)=O)c1O`, the “activity change, negative = inhibition” value was -6.06% (inactive).
As to `NC(=O)c1ccccc1`, the “activity change, negative = inhibition” value is -2.17% (inactive).

Another test addresses Bile acid receptor (Homo sapiens) (UniProt Q96RI1). Nature of the test: qHTS assay for small molecule antagonists of farnesoid X receptor signaling (AID 588526). Further: on the % scale 0 is the no-effect control and ±100 the full control effect. The conditions noted are these: HEK293T FXR-UAS-bla, beta-lactamase ratio, antagonist mode; series mostly up to 76.7 µM; activity change, negative = inhibition: at the top concentration. In short, it runs like this:
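Beta-lactamase reporter antagonist mode: HEK293T FXR-UAS-bla cells, titrated compound, CDCA stimulation, 16 h 37 C, CCF4 dye 2 h RT. Data normalized to CDCA 50 uM and DMSO; Hill-fit IC50.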
As for `CCCc1c(OCCCOc2ccc(OCC(=O)O)cc2)ccc(C(C)=O)c1O`, the “activity change, negative = inhibition” value was -0.171% (inactive).
Take `CC(=O)C(C)=O`: the “activity change, negative = inhibition” value was -0.694% (inactive).
In the case of `NC(=O)c1ccccc1`, the “activity change, negative = inhibition” value was -2.6% (inactive).
Same read-out and setting: under `C/C(=C\c1ccc(C(=O)O)cc1)c1ccc2c(c1)C(C)(C)CCC2(C)C` stands 0.216% (inactive).

The next test addresses Glucocorticoid receptor (Homo sapiens) (UniProt P04150). Nature of the test: qHTS assay for small molecule agonists of glucocorticoid receptor signaling (AID 588532; active means well fitted curve in the direction sought with a large enough effect in the signal ratio, with a control signal flat; the % refers to the signal ratio;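 further: 100% = dexamethasone at 0.1 µM and 0% = DMSO only wells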). The following applies: HeLa MMTV-bla, beta-lactamase ratio, agonist, 18 h; active compounds read high; percent of dexamethasone control, DMSO zero. The gist of the method:
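Agonist-mode qHTS: GRE-driven beta-lactamase in HeLa cells exposed 18 h to titrated compounds (up to 92 uM), then CCF4 ratio read after 2 h at RT; Hill-fitted EC50, efficacy relative to 0.1 uM dexamethasone.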
Turning to `CC1=C(/C=C/C(C)=C/C=C/C(C)=C\C(=O)O)C(C)(C)CCC1`, the activation was -7.34% (inactive).
Regarding `CCCc1c(OCCCOc2ccc(OCC(=O)O)cc2)ccc(C(C)=O)c1O`, the activation was -12.7% (inactive).
Still for that read-out and setting: next, `CC(=O)C(C)=O`: 6.3% (inactive); `NC(=O)c1ccccc1`: -7.58% (inactive).
On the same count and under the same terms, next, `CC[C@@H]1Cc2cc(O)ccc2C2=C1c1ccc(O)cc1C[C@H]2CC`: -4.83% (inactive); `C/C(=C\c1ccc(C(=O)O)cc1)c1ccc2c(c1)C(C)(C)CCC2(C)C`: -4.65% (inactive).

The target is the same in the next test. Kind of test: qHTS assay for small molecule antagonists of glucocorticoid receptor signaling (AID 588533; active means well fitted inhibition curve with a large enough effect in the signal ratio, with a control signal flat, not every such curve was filed as active; the % refers to the signal ratio;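 further: cells stimulated with 2 nM dexamethasone as agonist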; further: potency means the concentration at half of the fitted maximal effect). The following applies: HeLa MMTV-bla, GRE beta-lactamase ratio, antagonist mode, 18 h; series mostly up to 76.8 µM; activity change, negative = inhibition: at the top concentration. The gist of the method:
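Antagonist-mode qHTS: compound titrations added to GRE-bla HeLa cells, then dexamethasone 2 nM final; 18 h, 37 C. CCF4 FRET fluorescence normalized to dexamethasone and DMSO; IC50 from Hill fit.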
`CCCCCCCCCCCCCCSCC(=O)O`: the “activity change, negative = inhibition” value is -2.51% (inactive).
As for `CCCc1c(OCCCOc2ccc(OCC(=O)O)cc2)ccc(C(C)=O)c1O`, the “activity change, negative = inhibition” value is -15.7% (inactive).
Take `CC(=O)C(C)=O`: the “activity change, negative = inhibition” value was -6.81% (inactive).
With `NC(=O)c1ccccc1`, the “activity change, negative = inhibition” value was -11.8% (inactive).
With `CCCc1c(-c2ccc(O)cc2)nn(-c2ccc(O)cc2)c1-c1ccc(O)cc1`, the Potency is 28.2 µM (active).

Another test concerns the target Peroxisome proliferator-activated receptor gamma (Homo sapiens) (UniProt P37231). Nature of the test: qHTS assay for small molecule agonists of peroxisome proliferator-activated receptor gamma signaling (AID 588536; active means well fitted curve in the direction sought with a large enough effect in the signal ratio, with a control signal flat, not every such curve was filed as active; the % refers to the signal ratio; further: potency means the concentration at half of the fitted maximal effect;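 on activation: 0% = DMSO basal wells and 100% = rosiglitazone at 2 µM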). The conditions noted are these: HEK293 PPARg-UAS-bla, beta-lactamase ratio, 16 h; series mostly up to 76.7 µM; activation: at the top concentration. In short, it runs like this:
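Cells were plated and held 6–6.5 h at 37 C, then compounds were added as a titration series. After a further 16 h, CCF4 dye was loaded for 2 h at room temperature and emission at 460/530 nm recorded.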
Turning to `CCCCCCCCCCCCCCSCC(=O)O`, the Potency is 28.2 µM (active).
For the compound `CC(=O)C(C)=O`, the “activation” value was 2.49% (inactive).
The same measure, in the same setting: next, `NC(=O)c1ccccc1`: -4.59% (inactive).

The target is the same in the next test. Kind of test: qHTS assay for small molecule antagonists of peroxisome proliferator-activated receptor gamma signaling (AID 588537; active means well fitted inhibition curve with a large enough effect in the signal ratio, with a control signal flat, not every such curve was filed as active; the % refers to the signal ratio; further: potency means the concentration at half of the fitted maximal effect;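 on activity, negative = inhibition: reporter cells co-stimulated with 50 nM rosiglitazone agonist during compound treatment; % of control where 0% means no effect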). The following applies: HEK293 PPARg-UAS-bla, beta-lactamase ratio, antagonist mode; series mostly up to 76.8 µM; activity, negative = inhibition: at the top concentration. The gist of the method: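 Antagonist-mode β-lactamase reporter screen run as a titration series. HEK293 PPARγ-UAS-bla cells are stimulated with rosiglitazone (50 nM final) for 16 h, then CCF4 is read at 460/530 nm. Data are scaled between DMSO and rosiglitazone and fitted to the Hill equation.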
Consider `CC1=C(/C=C/C(C)=C/C=C/C(C)=C\C(=O)O)C(C)(C)CCC1`, for which the “activity, negative = inhibition” value was 8.56% (inactive).
For `CCCc1c(OCCCOc2ccc(OCC(=O)O)cc2)ccc(C(C)=O)c1O`, the “activity, negative = inhibition” value is -14.1% (inactive).
Turning to `NC(=O)c1ccccc1`, the “activity, negative = inhibition” value was 10.6% (inactive).
For `CCCc1c(-c2ccc(O)cc2)nn(-c2ccc(O)cc2)c1-c1ccc(O)cc1`, the Potency was 22.4 µM (active).

The target in the next test is Vitamin D3 receptor (Homo sapiens) (UniProt P11473). Kind of test: qHTS assay for small molecule antagonists of vitamin D receptor signaling (AID 588541).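 Further: receptor activated by calcitriol during compound treatment; on the % scale 0 is the no-effect control and ±100 the full control effect.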 The following applies: HEK293T VDR-UAS-bla, beta-lactamase ratio, antagonist mode; series mostly up to 76.7 µM; activity change, negative = inhibition: at the top concentration. In short, it runs like this:
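Antagonist-mode beta-lactamase reporter assay: HEK293T VDR-UAS-bla cells were exposed to titrated compound alongside 1-alpha,25-dihydroxyvitamin D3 at 3 nM final for 16 h. Values were normalized to the 50 nM agonist control and DMSO basal, with IC50 and efficacy from Hill equation fits.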
As to `CC1=C(/C=C/C(C)=C/C=C/C(C)=C\C(=O)O)C(C)(C)CCC1`, the “activity change, negative = inhibition” value was 5.76% (inactive).
For `CC(=O)C(C)=O`, the “activity change, negative = inhibition” value was 1.64% (inactive).
Still for that read-out and setting: next, `NC(=O)c1ccccc1`: -7.14% (inactive).
As for `C/C(=C\c1ccc(C(=O)O)cc1)c1ccc2c(c1)C(C)(C)CCC2(C)C`, the “activity change, negative = inhibition” value was 6.38% (inactive).

Another test has the same target. Nature of the test: qHTS assay for small molecule agonists of vitamin D receptor signaling (AID 588543).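 Further: 0% = DMSO basal and 100% = reference agonist control.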 The conditions noted are these: HEK293T VDR-UAS-bla, beta-lactamase ratio, 16 h; series mostly up to 76.8 µM; activation: at the top concentration. In short, it runs like this: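 Reporter cells (HEK293T, VDR-UAS-bla) were seeded in medium with 2% charcoal-stripped serum and incubated 5 h, then compounds in concentration series were added for 16 h at 37 °C. Stimulation was scaled between DMSO basal and 50 nM 1α,25-dihydroxyvitamin D3.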
Consider `CC(=O)C(C)=O`, for which the “activation” value is 0.772% (inactive).
Same read-out and setting: next, `NC(=O)c1ccccc1`: 0.861% (inactive); `CC[C@@H]1Cc2cc(O)ccc2C2=C1c1ccc(O)cc1C[C@H]2CC`: -1.73% (inactive); `CCCc1c(-c2ccc(O)cc2)nn(-c2ccc(O)cc2)c1-c1ccc(O)cc1`: -7.56% (inactive).
Same read-out and setting: under `C/C(=C\c1ccc(C(=O)O)cc1)c1ccc2c(c1)C(C)(C)CCC2(C)C` stands -2.66% (inactive).
